Calls of active or inactive are those of the source. How the source made its calls: active means hit-call score of the fitted dose curve at least 0.9, where 1 is the maximum; inactive means score below 0.9.

Broadly, the AC50 is the concentration at which the activity in the assay is half-maximal.

Conditions in all cases: mRNA level, 48 h; actives raise or lower the signal
Read-out in assay [1]: NAD(P)H dehydrogenase [quinone] 1 (NQO1), NQO1 (gene 1728)
Put plainly: LTEA_HepaRG_NQO1: Life Technologies and Expression Analysis (LTEA) Assay for NAD(P)H dehydrogenase [quinone] 1 (NQO1) using HepaRG (AID 2283526). An outline of the steps:
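Differentiated human HepaRG cells in serum-free induction medium, dosed in duplicate for 48 h at 8 half-log concentrations up to 100 uM in 0.5% DMSO. NQO1 mRNA by qRT-PCR normalized to ACTB, GAPDH, POLR2A; bidirectional fit versus DMSO baseline.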

Read-out in assay [2]: Nuclear factor erythroid 2-related factor 2 (Homo sapiens) (UniProt Q16236)
Put plainly: LTEA_HepaRG_NFE2L2: Life Technologies and Expression Analysis (LTEA) Assay for Nuclear factor erythroid 2-related factor 2 (NFE2L2) Transcription Factor using HepaRG (AID 2283527).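 On outcome: TaqMan qRT-PCR transcript level normalised to ACTB GAPDH and POLR2A housekeeping genes.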 An outline of the steps: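 Transcript level of NFE2L2 is the read-out, measured by microfluidic TaqMan qRT-PCR and normalized to three housekeeping genes. Human HepaRG cultures received test chemical for 48 h at up to 100 uM in half-log steps. Gain or loss of signal is fitted relative to 0.5% DMSO.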

Read-out in assay [3]: succinate dehydrogenase complex iron sulfur subunit B (SDHB), SDHB (gene 6390)
The assay is described as follows: LTEA_HepaRG_SDHB: Life Technologies and Expression Analysis (LTEA) Assay for succinate dehydrogenase complex iron sulfur subunit B (SDHB) using HepaRG (AID 2283528). A digest of the protocol: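 Readout is SDHB transcript level by qRT-PCR, normalised to three housekeeping genes and fitted bidirectionally against 0.5% DMSO vehicle. Human HepaRG cells were treated for 48 h at up to 100 uM.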

Read-out in assay [4]: Signal transducer and activator of transcription 3 (Homo sapiens) (UniProt P40763)
The assay is described as follows: LTEA_HepaRG_STAT3: Life Technologies and Expression Analysis (LTEA) Assay for Signal transducer and activator of transcription (STAT3) using HepaRG (AID 2283529). A digest of the protocol:
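Read-out is STAT3 mRNA level by qRT-PCR, normalized to three housekeeping genes, in human HepaRG liver cells treated for 48 h. Concentrations ran from 100 uM downward in half-log steps; curves were fitted for gain or loss relative to 0.5% DMSO.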

Read-out in assay [5]: solute carrier (SLCO1B1), SLCO1B1 (gene 10599)
Put plainly: LTEA_HepaRG_SLCO1B1: Life Technologies and Expression Analysis (LTEA) Assay for solute carrier (SLCO1B1) using HepaRG (AID 2283530). An outline of the steps:
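Gain or loss of SLCO1B1 mRNA is fitted against the 0.5% DMSO vehicle in human HepaRG liver cells treated 48 h at up to 100 uM in half-log steps. Expression comes from qRT-PCR normalized to endogenous controls.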

Read-out in assay [6]: sulfotransferase 2A1 (SULT2A1), SULT2A1 (gene 6822)
Put plainly: LTEA_HepaRG_SULT2A1: Life Technologies and Expression Analysis (LTEA) Assay for sulfotransferase 2A1 (SULT2A1) using HepaRG (AID 2283531). An outline of the steps:
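Cells were plated and cultured 48 h, switched to serum-free induction medium, then dosed in duplicate for 48 h (8 concentrations, max 100 uM). RNA was isolated and SULT2A1 expression measured by qRT-PCR; gain or loss of signal fitted relative to DMSO.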

Read-out in assay [7]: Transforming Growth Factor (TGFA), TGFA (gene 7039)
The assay is described as follows: LTEA_HepaRG_TGFA: Life Technologies and Expression Analysis (LTEA) Assay for Transforming Growth Factor (TGFA) using HepaRG (AID 2283532). An outline of the steps: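 HepaRG (human liver line), 48 h exposure, 8 conc. half-log down from 100 uM, 0.5% DMSO vehicle, duplicates; serum-free induction medium. TGFA mRNA by TaqMan qRT-PCR, ACTB/GAPDH/POLR2A normalization; gain/loss fit vs DMSO.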

Read-out in assay [8]: Transforming Growth Factor (TGFB1), TGFB1 (gene 7040)
The assay is described as follows: LTEA_HepaRG_TGFB1: Life Technologies and Expression Analysis (LTEA) Assay for Transforming Growth Factor (TGFB1) Transporter using HepaRG (AID 2283533). A digest of the protocol: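 Expression change of TGFB1 in human HepaRG cells is measured after a 48 h chemical exposure, up to 100 uM in 0.5% DMSO vehicle. Curves are fitted in both directions relative to the DMSO baseline.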

Read-out in a further assay: TIMP1, TIMP1 (gene 7076)
The assay is described as follows: LTEA_HepaRG_TIMP1: Life Technologies and Expression Analysis (LTEA) Assay for TIMP1 using HepaRG (AID 2283534).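 Further: TaqMan qRT-PCR signal normalized to ACTB GAPDH and POLR2A housekeeping genes.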 A digest of the protocol: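 We dosed human liver HepaRG cultures for 48 hours with up to 100 uM test chemical and measured TIMP1 expression by qRT-PCR. Activity in either direction is fitted relative to the 0.5% DMSO vehicle.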

Read-out in assay [9]: Tumor necrosis factor receptor 1 (TNFRSF1A), TNFRSF1A (gene 7132)
Put plainly: LTEA_HepaRG_TNFRSF1A: Life Technologies and Expression Analysis (LTEA) Assay for Tumor necrosis factor receptor 1 (TNFRSF1A) using HepaRG (AID 2283535). An outline of the steps:
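Expression of TNFRSF1A in human HepaRG liver cells was measured by qRT-PCR 48 h after chemical dosing (maximum 100 uM). Bidirectional curve fitting used 0.5% DMSO as baseline.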

Signal transducer and activator of transcription 3 (Homo sapiens), sequence (P40763 whole entry, looked up): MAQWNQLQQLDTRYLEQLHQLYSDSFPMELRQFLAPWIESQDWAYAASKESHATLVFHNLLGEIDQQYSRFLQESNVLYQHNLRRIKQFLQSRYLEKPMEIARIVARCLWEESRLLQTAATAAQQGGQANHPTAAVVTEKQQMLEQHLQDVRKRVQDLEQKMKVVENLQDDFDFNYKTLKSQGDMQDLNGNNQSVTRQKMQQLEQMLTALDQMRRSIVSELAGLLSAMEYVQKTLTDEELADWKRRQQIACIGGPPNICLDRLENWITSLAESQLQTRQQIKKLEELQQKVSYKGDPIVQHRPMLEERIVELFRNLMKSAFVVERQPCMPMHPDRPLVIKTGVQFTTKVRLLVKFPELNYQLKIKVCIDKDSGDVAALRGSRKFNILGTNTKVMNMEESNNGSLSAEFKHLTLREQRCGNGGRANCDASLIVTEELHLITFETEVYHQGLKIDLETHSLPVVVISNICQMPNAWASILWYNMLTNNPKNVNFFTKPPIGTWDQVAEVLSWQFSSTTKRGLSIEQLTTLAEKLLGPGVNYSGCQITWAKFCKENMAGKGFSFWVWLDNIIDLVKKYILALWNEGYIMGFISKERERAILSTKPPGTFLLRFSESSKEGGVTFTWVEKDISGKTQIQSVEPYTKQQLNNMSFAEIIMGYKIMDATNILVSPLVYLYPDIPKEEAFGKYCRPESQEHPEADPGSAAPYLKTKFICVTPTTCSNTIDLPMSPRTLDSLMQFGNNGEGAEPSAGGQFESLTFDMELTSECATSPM
Nuclear factor erythroid 2-related factor 2 (Homo sapiens), sequence (Q16236 whole entry, looked up): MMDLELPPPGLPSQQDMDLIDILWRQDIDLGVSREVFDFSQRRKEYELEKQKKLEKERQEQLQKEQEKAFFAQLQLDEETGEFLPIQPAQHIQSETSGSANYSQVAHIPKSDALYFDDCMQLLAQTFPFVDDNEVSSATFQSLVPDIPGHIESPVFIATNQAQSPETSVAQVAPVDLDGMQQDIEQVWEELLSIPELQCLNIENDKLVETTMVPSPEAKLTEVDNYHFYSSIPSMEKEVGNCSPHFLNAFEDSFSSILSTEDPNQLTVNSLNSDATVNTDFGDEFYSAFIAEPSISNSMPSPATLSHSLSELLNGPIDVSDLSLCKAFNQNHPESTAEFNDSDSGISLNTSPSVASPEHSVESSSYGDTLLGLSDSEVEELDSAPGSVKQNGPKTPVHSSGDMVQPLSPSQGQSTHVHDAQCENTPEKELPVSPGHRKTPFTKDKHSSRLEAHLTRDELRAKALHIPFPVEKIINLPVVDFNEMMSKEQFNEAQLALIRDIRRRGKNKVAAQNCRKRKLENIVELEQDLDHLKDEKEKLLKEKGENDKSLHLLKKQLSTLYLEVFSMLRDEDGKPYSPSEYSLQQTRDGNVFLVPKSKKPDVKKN

As for `CCOCCOCCOCCO`, the outcome in assay [1], in assay [2], in [3], in assay [4], in assay [5] and in [6] was inactive. The outcome in [7] was “inactive”; in assay [8], “inactive”; with TIMP1, TIMP1 (gene 7076), “inactive”.

As to `O=C(O)c1cc(N=Nc2ccc(S(=O)(=O)Nc3ccccn3)cc2)ccc1O`, the molecule was classed as inactive in assay [1], in assay [2], in [3], in assay [4], in assay [5] and in assay [6]. Besides, the molecule was classed as inactive in assay [8] and in [9].

In the case of `COC(=O)c1c(Cl)c(Cl)c(C(=O)OC)c(Cl)c1Cl`, the molecule was classed as inactive in [1], in assay [2], in [3], in assay [4], in [5] and in assay [6]. For the same molecule, the outcome in [7] was “inactive”; in assay [8] it was “inactive”; with TIMP1, TIMP1 (gene 7076) it was “inactive”; in assay [9], “inactive”.

As to `CCCCC(CC)COC(=O)c1ccc(C(=O)OCC(CC)CCCC)cc1` (stereo unspecified), the result in assay [1], in assay [2], in assay [3], in [4], in [5] and in assay [6] was inactive. Moreover, the outcome in assay [7] was “inactive”; in [8], “inactive”; with TIMP1, TIMP1 (gene 7076) it was “inactive”; in [9], “inactive”.

For `CNS(=O)(=O)c1cc(C(=O)N2CCC(CCN3C4CCC3CC(n3c(C)nc5ccccc53)C4)(c3cccc(F)c3)CC2)c(Cl)cc1F` (stereo unspecified), the outcome is “inactive” in assay [1]; “inactive” in assay [2]; “inactive” in assay [4]; “inactive” in assay [7]; “inactive” with TIMP1, TIMP1 (gene 7076); “inactive” in assay [9]. In addition, the AC50 in assay [3] was 17.3 µM (active); in assay [5], 13.1 µM (active); in assay [6], 9.92 µM (active); in assay [8] it was 19.4 µM (active).

On to `Cc1[nH]cnc1C[C@H]1CCc2c(C)c3ccccc3n2C1=O`, for which the outcome was “inactive” in [1]; “inactive” in assay [4]; “inactive” in assay [7]; “inactive” in assay [8]; “inactive” in the assay with TIMP1, TIMP1 (gene 7076). The concentration at half-maximal activity (AC50) was 44.5 µM (active) in [2], 81.5 µM (active) in assay [3], 21.5 µM (active) in [5] and 63.6 µM (active) in assay [6].

As for `O=c1n(CC2CO2)c(=O)n(CC2CO2)c(=O)n1CC1CO1` (stereo unspecified), the result in assay [1], in assay [2], in [3], in assay [4], in assay [5] and in assay [6] was inactive. Also, the outcome in assay [7] is “inactive”; in [8], “inactive”; with TIMP1, TIMP1 (gene 7076) it was “inactive”.

Turning to `COCCOCCOCCOC`, the call in [1], in [2], in assay [3], in assay [4], in [5] and in [6] was inactive. Moreover, the outcome in assay [7] was “inactive”; in [8], “inactive”; with TIMP1, TIMP1 (gene 7076), “inactive”.

As for `CC(C)=CCCC(C)CCO` (stereo unspecified), the call in assay [1], in assay [2], in assay [3], in [4], in assay [5] and in [6] was inactive. For the same molecule, the outcome in [7] is “inactive”; in [8], “inactive”; with TIMP1, TIMP1 (gene 7076), “inactive”.

Turning to `C[C@](N)(Cc1ccc(O)c(O)c1)C(=O)O`, the molecule was classed as inactive in assay [1], in assay [2], in assay [3], in assay [4], in assay [5] and in assay [7]. The outcome in assay [8] was “inactive”; in the assay with TIMP1, TIMP1 (gene 7076), “inactive”.

For `CC1=CC(=O)CC(C)(C)C1`, the result in assay [1], in assay [2], in [3], in assay [4], in [5] and in [6] was inactive. In addition, the outcome was “inactive” in assay [7]; “inactive” in assay [8]; “inactive” with TIMP1, TIMP1 (gene 7076).

In the case of `CCOc1cccc(-n2cc(C(=O)N3CCN(c4cc(C(=O)O)c5ccccc5c4)CC3)nc2-c2ccc(C)cc2)c1`, the concentration at half-maximal activity (AC50) in [1] is 78.4 µM (active); in assay [3], 82.3 µM (active); in assay [4], 50 µM (active); in assay [5], 37.4 µM (active); in assay [6], 35.7 µM (active); in assay [7], 88.7 µM (active). In addition, in [8], the half-maximal activity concentration (AC50) was 83.7 µM (active). The outcome was “inactive” in assay [2] and “inactive” with TIMP1, TIMP1 (gene 7076).

Turning to `CCOC(=O)c1ccc(C2CCC(NC[C@H](O)COc3ccc(O)c(NS(C)(=O)=O)c3)CC2)cc1` (stereo partly specified), the molecule was classed as inactive in assay [1], in [2], in assay [3], in [4], in assay [5] and in assay [6]. For the same molecule, the outcome in assay [7] is “inactive”; in assay [8], “inactive”; in the assay with TIMP1, TIMP1 (gene 7076), “inactive”.

As for `Nc1cccc(N)c1`, the molecule was called inactive in assay [1], in assay [2], in [3], in [4], in assay [5] and in assay [6]. The outcome in assay [7] was “inactive”; in assay [8] it was “inactive”; with TIMP1, TIMP1 (gene 7076), “inactive”.

As for `CC(C)c1cccc(C(C)C)c1N1C(=O)c2ccc(O)cc2C1=O`, the molecule was called inactive in [1], in [2], in [4], in [5], in [6] and in assay [7]. Besides, the outcome is “inactive” in assay [8] and “inactive” with TIMP1, TIMP1 (gene 7076). The concentration at half-maximal activity (AC50) in assay [3] is 50 µM (active).

In the case of `CC1(C)C(=O)N(Br)C(=O)N1Br`, the result in assay [1], in [2], in [3], in assay [4], in assay [5] and in [6] was inactive. For the same molecule, the outcome in assay [7] was “inactive”; in assay [8] it was “inactive”; with TIMP1, TIMP1 (gene 7076), “inactive”.

With `CC(C)CCCCCCOC(=O)c1ccc(C(=O)OCCCCCCC(C)C)c(C(=O)OCCCCCCC(C)C)c1`, the molecule was called inactive in assay [1], in assay [2], in [3], in [4], in [5] and in assay [6]. Also, the outcome in [7] was “inactive”; in assay [8], “inactive”; in the assay with TIMP1, TIMP1 (gene 7076) it was “inactive”; in [9] it was “inactive”.

Regarding `CCNc1ccccc1`, the call in assay [1], in assay [2], in assay [3], in assay [4], in assay [5] and in assay [6] was inactive. In addition, the outcome in assay [7] is “inactive”; in [8], “inactive”; in the assay with TIMP1, TIMP1 (gene 7076), “inactive”.

As to `CC[C@H]1CC[C@H](NCc2cc3c(cc2OC)[C@H]2C[C@H]2C(=O)N3C)[C@H](c2ccccc2)N1`, the molecule was called inactive in [1], in assay [2], in assay [3], in [4], in assay [5] and in assay [7]. The outcome is “inactive” in assay [8] and “inactive” in the assay with TIMP1, TIMP1 (gene 7076).

Consider `CC(C)CC(C)(O)C#CC(C)(O)CC(C)C` (stereo unspecified), for which the result in assay [1], in assay [2], in assay [3], in assay [4], in assay [5] and in assay [6] was inactive. Further, the outcome in assay [7] was “inactive”; in [8] it was “inactive”; in the assay with TIMP1, TIMP1 (gene 7076), “inactive”.

Take `NC(=O)NO`: the result in assay [1], in [2], in assay [3], in assay [4], in [5] and in assay [6] was inactive. The outcome was “inactive” in assay [7]; “inactive” in assay [8]; “inactive” with TIMP1, TIMP1 (gene 7076); “inactive” in assay [9].

The values above are taken from PubChem BioAssay (EPA / NIEHS).
